According to PubChem BioAssay:
The source made the active and inactive calls.

Legend:
[1] = anti-His antibody binders, primary screen, artefact control for SMM control protein annotation, biochemical, small-molecule microarray, 635 nm fluorescence (AID 1128); details: anti-His Alexa647 antibody binding, higher = more signal;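 also: score merges feature fluorescence with signal-to-noise for each printed compound spot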
[2] = tested on: Human papillomavirus type 1a E7 protein (residues 1-88); test: HPV1a E7 small-molecule binders, primary screen, biochemical, small-molecule microarray, residues 1-88, 635 nm (AID 1129); details: small-molecule microarray binding, fluorescence 635 nm; higher = more signal
[3] = target: Focal adhesion kinase 1 (Homo sapiens) (UniProt Q05397); test: small-molecule microarray binders of FAK, primary screen, biochemical, 635/667 nm fluorescence, BSA, DTT (AID 1130); details: PTK2 binding, 635 nm fluorescence, higher = more signal;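 also: composite of spot emission at 667 nm and signal to noise over triplicate slides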
[4] = tested on: Fibrinogen (Alexa647-labelled); test: fibrinogen binders on compound microarrays, profiling panel, artefact control for SMM control-protein annotation, biochemical, small-molecule microarray, 635/667 nm fluorescence (AID 1131); details: fibrinogen-A647 binding fluorescence, higher = more signal;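 also: z-score merges 667 nm fluorescence with per-spot signal-to-noise over triplicate slides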
[5] = target: Follistatin (Homo sapiens) (UniProt P19883); test: follistatin binders on small-molecule microarrays, primary screen, biochemical, small-molecule microarray, 635/667 nm fluorescence (AID 1132); details: FST binding, 635 nm fluorescence, higher = more signal
[6] = target: Fibroblast growth factor 2 (Homo sapiens) (UniProt P09038); test: FGF2 binders on small-molecule microarrays, primary screen, biochemical, small-molecule microarray, 635/667 nm fluorescence (AID 1133); details: small-molecule microarray binding, FGF2, fluorescence 635/667; higher = more signal
[7] = mitochondrial membrane potential change in A549 cells, profiling panel, cell-based, JC-1 fluorescence, basal, 24 h, 100 nL (AID 1138); details: higher = more signal;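 also: A549 lung adenocarcinoma cells under basal conditions with no added stimulus; test concentration not given here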
[8] = tested on: Lefty1; test: Lefty1 binders on small-molecule microarrays, primary screen, biochemical, small-molecule microarray, 635/667 nm fluorescence (AID 1139); details: small-molecule microarray binding, fluorescence 635/667; higher = more signal
[9] = tested on: wheat germ agglutinin (Triticum aestivum), Alexa647-labelled; test: wheat germ agglutinin binders on compound microarrays, profiling panel, artefact control for SMM control-protein annotation, biochemical, small-molecule microarray, 635/667 nm fluorescence (AID 1140); details: WGA-A647 binding, 635 nm fluorescence, higher = more signal;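 also: score merges 667 nm feature emission with signal to noise over triplicate slides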
[10] = target: Luciferin 4-monooxygenase (Photinus pyralis) (UniProt P08659); test: firefly luciferase enzyme inhibitors, primary screen, biochemical, luminescence, purified enzyme, 2006 set (AID 1141); details: SteadyGlo luminescence, 30 min, higher = more signal, called active from +8 up or from −8 down;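 also: cell-free assay with purified firefly luciferase at 100 ng per well in PBS; test concentration not given here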
Chain of Luciferin 4-monooxygenase (Photinus pyralis) (P08659 whole entry, looked up): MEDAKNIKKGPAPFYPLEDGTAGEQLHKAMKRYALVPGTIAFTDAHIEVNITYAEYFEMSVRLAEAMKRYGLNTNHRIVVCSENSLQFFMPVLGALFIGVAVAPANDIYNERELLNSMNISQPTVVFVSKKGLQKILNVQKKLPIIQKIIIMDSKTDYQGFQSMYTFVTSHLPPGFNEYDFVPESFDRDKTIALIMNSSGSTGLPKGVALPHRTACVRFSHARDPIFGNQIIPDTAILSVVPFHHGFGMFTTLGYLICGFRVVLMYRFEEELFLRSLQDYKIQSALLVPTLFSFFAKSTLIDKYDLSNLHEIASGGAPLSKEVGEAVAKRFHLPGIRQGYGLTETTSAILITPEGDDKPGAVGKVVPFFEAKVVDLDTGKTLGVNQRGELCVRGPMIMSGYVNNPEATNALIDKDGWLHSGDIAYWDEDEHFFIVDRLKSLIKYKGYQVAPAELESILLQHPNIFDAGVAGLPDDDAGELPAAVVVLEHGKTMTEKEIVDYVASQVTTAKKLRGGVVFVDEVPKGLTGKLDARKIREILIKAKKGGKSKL

Chain of Fibroblast growth factor 2 (Homo sapiens) (P09038 whole entry, looked up): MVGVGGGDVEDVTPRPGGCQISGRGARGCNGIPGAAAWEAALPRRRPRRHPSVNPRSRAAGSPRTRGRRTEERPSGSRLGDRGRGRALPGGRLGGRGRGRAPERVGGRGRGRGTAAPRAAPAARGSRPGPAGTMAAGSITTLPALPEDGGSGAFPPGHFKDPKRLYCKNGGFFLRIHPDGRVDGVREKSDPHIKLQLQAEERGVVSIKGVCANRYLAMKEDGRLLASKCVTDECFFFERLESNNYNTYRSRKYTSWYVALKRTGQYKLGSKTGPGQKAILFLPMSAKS
Chain of Focal adhesion kinase 1 (Homo sapiens) (Q05397 whole entry, looked up): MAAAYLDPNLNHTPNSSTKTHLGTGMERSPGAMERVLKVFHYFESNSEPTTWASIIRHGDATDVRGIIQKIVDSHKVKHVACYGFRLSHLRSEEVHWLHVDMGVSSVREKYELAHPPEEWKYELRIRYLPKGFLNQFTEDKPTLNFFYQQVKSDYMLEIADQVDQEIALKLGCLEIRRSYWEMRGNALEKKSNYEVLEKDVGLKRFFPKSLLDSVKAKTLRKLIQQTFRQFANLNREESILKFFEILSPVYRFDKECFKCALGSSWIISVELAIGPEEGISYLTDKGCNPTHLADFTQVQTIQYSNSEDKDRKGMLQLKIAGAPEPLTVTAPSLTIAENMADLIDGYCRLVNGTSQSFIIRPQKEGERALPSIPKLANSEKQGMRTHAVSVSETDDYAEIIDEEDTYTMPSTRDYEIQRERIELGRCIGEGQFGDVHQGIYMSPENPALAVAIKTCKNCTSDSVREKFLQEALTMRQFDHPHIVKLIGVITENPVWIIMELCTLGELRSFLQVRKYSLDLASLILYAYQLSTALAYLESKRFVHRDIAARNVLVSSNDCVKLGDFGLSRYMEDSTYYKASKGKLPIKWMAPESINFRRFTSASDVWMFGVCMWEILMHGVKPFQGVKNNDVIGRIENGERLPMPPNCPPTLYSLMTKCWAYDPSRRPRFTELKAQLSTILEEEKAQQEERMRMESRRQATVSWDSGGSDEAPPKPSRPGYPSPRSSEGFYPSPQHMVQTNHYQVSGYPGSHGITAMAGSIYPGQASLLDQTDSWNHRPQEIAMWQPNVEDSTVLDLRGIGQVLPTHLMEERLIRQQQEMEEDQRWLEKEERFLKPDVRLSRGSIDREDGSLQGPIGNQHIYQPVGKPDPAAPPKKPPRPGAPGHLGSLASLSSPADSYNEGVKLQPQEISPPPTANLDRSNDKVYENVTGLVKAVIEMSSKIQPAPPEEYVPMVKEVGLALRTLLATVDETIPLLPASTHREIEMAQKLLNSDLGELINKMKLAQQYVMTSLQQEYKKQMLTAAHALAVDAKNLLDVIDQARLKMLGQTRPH
Chain of Follistatin (Homo sapiens) (P19883 whole entry, looked up): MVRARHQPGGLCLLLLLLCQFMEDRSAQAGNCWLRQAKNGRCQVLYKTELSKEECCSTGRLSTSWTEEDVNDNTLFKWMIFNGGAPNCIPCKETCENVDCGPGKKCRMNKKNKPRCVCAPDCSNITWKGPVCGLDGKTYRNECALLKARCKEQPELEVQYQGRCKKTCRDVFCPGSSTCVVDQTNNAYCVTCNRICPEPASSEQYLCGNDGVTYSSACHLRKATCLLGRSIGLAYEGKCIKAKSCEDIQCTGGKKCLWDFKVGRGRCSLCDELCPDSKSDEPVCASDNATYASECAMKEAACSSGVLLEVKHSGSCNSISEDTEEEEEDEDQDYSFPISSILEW

Row | SMILES | composite z-score [1] | composite z-score [2] | composite z-score [3] | composite z-score [4] | composite z-score [5] | composite z-score [6] | z-score [7] | composite z-score [8] | composite z-score [9] | z-score [10]
1 | CC(C)C(CO)N1C(=O)[C@@H]2C3C(=O)OCCC/C=C\[C@H]3OC23C=CCN(Cn2nnc4ccccc42)C(=O)[C@@H]13 (stereo not given in full) | 2.67 | -0.233 | -0.0444 | -1.18 | -0.0048 | -1.08 | -0.477 | -0.0488 | -0.422 | -0.0817 (inactive)
2 | COC(=O)[C@@]1(Cc2ccc(OC)cc2)[C@H]2c3cc(C(=O)N(C)C)n(Cc4ccc(C)o4)c3C[C@H]2CN1C(=O)c1ccccc1 | 0.787 | 1.26 | 0.877 | 0.984 | 0.262 | -0.48 | 1.26 | -0.0198 | 1.1 | -18.5 (active)
3 | CCC#CCN(Cc1ccccc1Br)[C@H](/C=C/C1CC1)[C@@H](O)Cc1ccccc1 | 0.251 | -0.499 | -0.579 | -0.805 | -0.837 | -0.984 | -0.368 | -0.355 | -0.366 | 0.619 (inactive)
4 | COC(=O)[C@@]1(Cc2ccccc2)[C@H]2c3cc(C(=O)N(C)C)n(Cc4ccc(C)o4)c3C[C@H]2CN1C(=O)c1ccccc1 | 2.6 | 1.21 | 1.73 | 0.705 | 0.764 | 0.188 | -0.0901 | -0.566 | 1.26 | 0.429 (inactive)
5 | COc1ccc(C#Cc2ccc3c(c2)[C@]2(C(=O)N3)[C@H](c3ccc(OCCO)cc3)N3[C@H](c4ccccc4)[C@H](c4ccccc4)OC(=O)[C@H]3[C@@H]2C(=O)NC[C@H](O)c2ccccc2)cc1 | 0.825 | 1.23 | 0.116 | 0.928 | 0.789 | 1.05 | -1.54 | 0.906 | 0.887 | -0.0696 (inactive)
6 | NC(=O)NCC#Cc1ccc2c(c1)[C@]1(C(=O)N2)[C@H](c2ccccc2OCCO)N2[C@H](c3ccccc3)[C@H](c3ccccc3)OC(=O)[C@H]2[C@@H]1C(=O)NC[C@H](O)c1ccccc1 | 1.1 | -0.28 | 0.183 | 0.699 | 0.109 | -0.751 | -0.203 | -0.0823 | 0.91 | 0.896 (inactive)
7 | CCCCN1CC=CC23O[C@@H]4/C=C\CCC(C)OC(=O)C4[C@H]2C(=O)N(CCCO)[C@@H]3C1=O (stereo not given in full) | 1.41 | -0.708 | -0.198 | -0.992 | -0.885 | -1.24 | -0.573 | -0.46 | -0.588 | 0.821 (inactive)
8 | CCCNC(=O)[C@@]1(Sc2ccc(C)cc2)CC(=O)N(C2Cc3ccccc3C2)[C@@H]1c1ccc(CO)cc1I | 1.59 | 0.255 | 0.371 | 0.34 | 1.01 | -0.209 | 1.87 | 0.489 | 0.157 | -0.767 (inactive)
9 | CCOC(=O)C=Cc1cccc(C)c1O | 0.0346 | -0.0448 | 0.617 | 0.252 | 0.208 | 0.0326 | -1.56 | -0.0408 | -0.399 | -9.24 (active)
10 | C=CCC(OC(C)=O)[C@@H]1[C@@H](N(Cc2ccc(-c3ccccc3)cc2)C(=O)c2ccc(-c3ccccc3)cc2)c2cc(OCCCO)ccc2N1C(=O)c1ccc2ccccc2c1 (stereo not given in full) | -0.162 | 0.0751 | -0.138 | -0.239 | 0.707 | -0.193 | 0.657 | 0.476 | -0.094 | -0.424 (inactive)
11 | COc1ccccc1CN1C(=O)c2ccccc2[C@](Cc2ccccc2I)(C(=O)O)[C@@H]1c1ccc(CO)cc1 | 1.76 | 1.21 | 0.758 | 0.809 | 1.26 | 1.33 | 0.227 | 0.74 | 0.762 | -1.01 (inactive)
12 | COc1ccc([Si](C)(C)[C@@H]2[C@@H](CCO)O[C@]3(C(=O)N(Cc4ccccc4)c4ccc(N5CCOC5=O)cc43)[C@H]2C)cc1 | 0.515 | 1.11 | -0.0211 | 0.661 | 0.36 | 0.19 | -0.771 | 0.49 | 0.896 | 0.6 (inactive)
13 | CCOC(=O)C[C@H]1[C@H](OC(=O)Cc2ccc3c(c2)OCO3)[C@@H](NC(=O)c2ccc3ccccc3n2)c2cc(OCCCO)ccc2N1C(=O)c1ccc2ccccc2n1 | 0.267 | 0.496 | 0.629 | 0.913 | 0.497 | 0.13 | 3.18 | 0.37 | 0.754 | -1.83 (inactive)
14 | COCCOC(=O)N1C(=O)[C@@]2(c3cc(C#CC4(O)CCCCCC4)ccc31)[C@H](C(=O)N1CCc3cc(OC)c(OC)cc3C1)[C@H]1C(=O)O[C@H](c3ccccc3)[C@H](c3ccccc3)N1[C@@H]2c1ccc(OCCO)cc1 | 0.244 | 0.867 | 1.06 | 0.682 | 1.29 | 1.32 | -1.11 | 1.23 | 0.475 | -1.07 (inactive)
15 | CC1CC/C=C\[C@H]2OC34C=CCN(Cc5ccccc5)C(=O)[C@H]3N(C(CO)C(C)C)C(=O)[C@@H]4C2C(=O)O1 (stereo not given in full) | -0.696 | -1.03 | -0.475 | -0.798 | -0.528 | -0.81 | 1.32 | -0.722 | 0.389 | -1.15 (inactive)
16 | COC(=O)C1=CC(CCCO)=CC(c2cccs2)N(C)C=C1C(=O)OC (stereo not given) | 0.15 | -0.5 | 0.143 | -0.198 | -0.344 | -0.498 | 0.0963 | -0.307 | 0.507 | -0.674 (inactive)
17 | CCCCC=C[C@@H](NC(=O)OCc1ccccc1Cl)c1ccccc1 | 0.361 | 1.25 | 0.128 | 0.979 | 1.19 | -0.172 | -1.55 | 0.868 | 0.385 | 0.488 (inactive)
18 | CCCCCCCCCC(O)C1C=CC2C(=O)N(c3ccccc3)C(=O)C2N1Nc1cc(OC)c(OC)c(OC)c1 (stereo not given) | 0.374 | 0.675 | 0.636 | 0.585 | 0.0214 | -1.09 | -0.512 | -0.312 | 0.172 | -1.96 (inactive)
19 | Cc1ccc(N2C(=O)c3ccccc3[C@@H](C(=O)NCCCN(C)C)[C@@H]2c2ccc(CO)cc2)nc1 | 2.06 | 0.232 | -0.736 | 0.442 | 0.115 | -0.189 | -0.0107 | -0.978 | -0.0618 | 0.775 (inactive)
20 | CCCCCCCCCCC(O)C1C=CC2C(=O)N(c3ccccc3)C(=O)C2N1Nc1ccc(C#N)cc1 (stereo not given) | -0.0221 | 1.18 | 0.464 | 0.989 | 0.652 | 0.429 | 3.49 | 0.0328 | 1.13 | 0.675 (inactive)
21 | O=C1C[C@]2(c3ccc([N+](=O)[O-])cc3)C(=O)N(C3CC3)c3cc(CO)ccc3[C@H]2N1CC12CC3CC(CC(C3)C1)C2 | -0.496 | -0.336 | -0.421 | -0.168 | -0.579 | -0.364 | -1.17 | -1.5 | -0.456 | -0.124 (inactive)
22 | C=CC[C@@]1(C(=O)NCCCOC)N=C(c2ccc(OCCCO)cc2)O[C@@H]1c1ccccc1N=[N+]=[N-] | 2.2 | 1.21 | 0.474 | 1.03 | 1.28 | 0.0912 | 1.3 | -0.115 | 0.736 | -3.67 (inactive)
23 | CC(C)c1ccc(NN2C(C(O)c3ccc(F)cc3)C=CC3C(=O)N(c4ccccc4)C(=O)C32)cc1 (stereo not given) | 0.651 | 1.24 | 0.515 | 0.989 | 1.16 | -0.15 | -0.559 | 0.138 | 0.886 | -2.01 (inactive)
24 | CC1=C2[C@@H](CCc3ccccc3)OB(O)C[C@@H]2[C@@H]2C(=O)N(C)C(=O)[C@@H]2C1 | -0.463 | 0.591 | 0.0327 | 0.762 | 0.587 | 0.509 | -0.0475 | 0.617 | 0.344 | 0.143 (inactive)
25 | [N-]=[N+]=Nc1ccccc1C[C@]1(C(=O)NCCN2CCOCC2)COC(c2ccc(OCCCO)cc2)=N1 | 1.34 | 1.26 | 0.696 | 0.649 | 1.02 | 1.04 | 2.08 | -0.494 | 0.607 | -2.91 (inactive)
26 | COc1cc2c(cc1O)C=[N+](Cc1sc3ccccc3c1Cl)CC2 | 0.505 | 0.0341 | -0.292 | 0.257 | 0.609 | 0.182 | -0.571 | 0.0893 | 0.311 | 0.5 (inactive)
27 | COC(=O)[C@@]1(Cc2ccccc2)[C@H]2c3cc(C(=O)N4CCCC4)n(CCc4ccccn4)c3C[C@H]2CN1C(=O)c1ccccc1 | -0.295 | 1.28 | 1.34 | 1.01 | 0.758 | -0.28 | -0.0942 | 0.0814 | 1.16 | 2.38 (inactive)
